Source: PubChem BioAssay (National Center for Advancing Translational Sciences (NCATS))
HCV inh: HCV inhibition; Huh7.5.1 HCVcc-Cre infection, luciferase reporter, 44 h; hit rate 3.4% among 340,000; Potency, µM (top dose mostly 41.8 µM), usual class: inhibitors; active = well fitted inhibition curve with a large enough effect; inconclusive = small, poorly fitted or top-dose-only effect, or another doubt; inactive = no such curve, though single readings can be large or run the other way
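Seed cells (1,000/well) for 4 h; treat with compound and infect with HCVcc-Cre, moi about 0.5. Incubate 44 h, then detect luciferase activity.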
HCMV inh: blocks human cytomegalovirus replication. HFF cells, HCMV-luciferase reporter, 72 h; stronger effect = lower value. activity change, negative = inhibition, % at 57.5 µM. hit rate 4.5% among 410,000. AID 1259415; in the data active = activity change below about -60%; inconclusive = no clear call, values can overlap the other calls; inactive = above about -39%
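Screen run at 2 compound doses on HFFs infected with reporter HCMV, MOI 1 PFU/cell. Luciferase activity from cell lysates at 72 h post infection gave inhibition relative to buffer-only and Salinomycin wells.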
LASV entry inh: blocks Lassa virus binding to or entry into cells; Lassa virus pseudotype entry inhibition, cell reporter; Potency, µM (series often up to 37.9 µM), most hits filed as inhibitors; hit rate 1.2% among 300,000; AID 540256; calls by dose curve; tested in HEK293 cells; also: nearly all actives have a fitted effect of over 50% in size
FMDV antiviral: foot and mouth disease virus antiviral activity; FMDV antiviral cell-based qHTS; Potency, µM (highest dose often 57.9 µM), actives largely listed as inhibitors; hit rate 1.2% among 410,000; AID 1159524; calls by dose curve; tested in HEK293T cells; also: read-out not given here; nearly all actives have a fitted effect of over 45% in size
MARV entry inh: Marburg virus entry inhibition; Marburg virus pseudotyped entry inhibition, cell reporter; Potency, µM (doses to about 37.8 µM), hits mostly inhibitors; hit rate 1.8% among 300,000; AID 540276; calls by dose curve; tested in HEK293 cells
Large screens that a line does not name were inactive; ! = not confirmed by another sample. This is a sample that favours compounds with a hit; in the whole collection about 7.9% have one here.

CSCCC(NC(=O)c1ccccc1)C(=O)NNC(=O)c1ccccc1 (stereo not drawn)	HCMV inh -61.9 (no result: LASV entry inh, MARV entry inh)
COc1ccc(NC(=O)c2csnn2)cc1Cl	none (no result: HCV inh)
CC(C)(C)OC(=O)N1Cc2ccccc2C[C@H]1C(=O)NCC(=O)Nc1ccc2c(c1)OCCO2	HCMV inh -68, FMDV antiviral inconclusive (no result: LASV entry inh, MARV entry inh)
O=C(CCCN1C(=O)/C(=C/c2ccccc2Cl)SC1=S)N1CCCC1	HCV inh inconclusive, HCMV inh -109.0, FMDV antiviral inconclusive (no result: LASV entry inh, MARV entry inh)
COc1cc([N+](=O)[O-])ccc1NC(=O)N1CCC2(CC1)Nc1cc(F)ccc1-n1cccc12	none (no result: HCV inh, MARV entry inh)
Cc1cc2n(n1)CCC(=O)N2Cc1ccc(C(=O)Nc2ccc(Br)c(C)c2)cc1	none (no result: HCV inh, MARV entry inh)
CCC(CC)COC(=O)C(C#N)c1nc2ccccc2nc1N1CCN(CC)CC1 (stereo not drawn)	HCV inh inconclusive, LASV entry inh inconclusive, FMDV antiviral inconclusive, MARV entry inh 5.2µM
Cc1ccc(Cc2nc3ccccc3nc2SCC(=O)Nc2ccc3c(c2)OCO3)cc1	HCMV inh -66.1 (no result: HCV inh, MARV entry inh)
COc1cc(S(=O)(=O)NCCc2c(C)[nH]c3ccccc23)c(C)cc1C	HCMV inh -103, LASV entry inh inconclusive, MARV entry inh inconclusive (no result: HCV inh)
NC(=S)n1[nH]c(-c2ccc([N+](=O)[O-])cc2)c(N=Nc2ccc(O)cc2)c1=O	none
Cc1nn2c(NCC(C)C)c3c(nc2c1-c1ccccc1)CCC3	HCV inh 6.3µM, MARV entry inh inconclusive (no result: HCMV inh)
O=[N+]([O-])c1ccc(O)c(-c2nc(-c3ccccc3)c(-c3cccs3)[nH]2)c1	HCV inh 6.3µM, HCMV inh -103, LASV entry inh inconclusive, FMDV antiviral inconclusive, MARV entry inh inconclusive
COc1cccc(-c2nn(C)c3sc(C(=O)NCCc4cccc(C)c4)cc23)c1	HCMV inh -68.7, LASV entry inh inconclusive, MARV entry inh inconclusive (no result: HCV inh)
Cc1cc(C(=O)CSc2ccc(F)cc2)cc(C)c1OC(=S)N(C)C	HCV inh inconclusive, HCMV inh -92, LASV entry inh inconclusive, FMDV antiviral 0.79µM, MARV entry inh inconclusive
COc1ccc2c(c1)[C@H]1[C@H](CO2)[C@H](c2ccccc2)[C@]2(C)C(=O)Nc3cc(Cl)ccc3C(=O)N12	HCV inh inconclusive (no result: HCMV inh, LASV entry inh, MARV entry inh)
Cc1ccccc1NC(=O)c1c(C)oc2ccc(O)c(CN3CCN(C)CC3)c12	MARV entry inh inconclusive (no result: HCV inh)
COc1cccc2cc(S(=O)(=O)c3ccc(F)c(C)c3)c(=O)oc12	none (no result: HCV inh)
O=C(O)c1ccc2cccnc2c1O	none
NC(=S)n1[nH]c(-c2ccc([N+](=O)[O-])cc2)c(N=Nc2cccc(Cl)c2)c1=O	HCV inh 12.6µM, HCMV inh -101.1, LASV entry inh inconclusive, FMDV antiviral inconclusive, MARV entry inh inconclusive
Cc1cccc(Oc2nc(-c3ccncc3)nc3ccccc23)c1	HCV inh 7.08µM, MARV entry inh inconclusive
O=C(/C=N\O)NCCCN1CCOCC1	none (no result: HCV inh, HCMV inh, LASV entry inh, FMDV antiviral)
CCOc1ccc(CN(C)C(=O)c2ccc3c(c2)NC(=O)C(C)S3)cc1OC (stereo not drawn)	HCV inh 12.6µM, FMDV antiviral inconclusive (no result: LASV entry inh, MARV entry inh)
COc1cc(/C=N\Nc2nc3ccccc3[nH]2)cc(OC)c1OC	HCV inh inconclusive, MARV entry inh 12.6µM
CC(=O)Oc1c(/C=C(\C#N)C(N)=O)[nH]c2ccccc12	HCV inh inconclusive, LASV entry inh 16µM, MARV entry inh inconclusive
Cc1ccccc1/C(N)=N/OC(=O)c1ccc(F)cc1	HCV inh inconclusive, HCMV inh -90.2 (no result: LASV entry inh, MARV entry inh)
CCc1ccc(CNc2ccc3c(c2)ncn3C(C)(C)C)cc1	HCMV inh -64.4!, LASV entry inh 1.78µM, MARV entry inh 10µM
CC(=O)c1ccc(NC(=O)c2ccc(S(=O)(=O)N3CCCC3)cc2)cc1	none
CC(C)CN(CCCNC(=O)c1cn(C)c2ccc(S(=O)(=O)N(C)C3CCCCC3)cc2c1=O)CC(C)C	none (no result: HCV inh)
Cc1sc2ccccc2c1CC1=NCCN1	HCV inh 3.2µM, FMDV antiviral inconclusive, MARV entry inh inconclusive
O=C1NC(=S)NC(=O)C1=Cc1cccn1-c1ccc(O)cc1	HCV inh inconclusive, HCMV inh -99.4, FMDV antiviral 20µM (no result: LASV entry inh, MARV entry inh)
COc1ccc(CC(=O)N2CCc3c([nH]c4ccccc34)C2c2ccc(SC)cc2)cc1 (stereo not drawn)	LASV entry inh inconclusive (no result: HCV inh, MARV entry inh)
COc1ccc(CNC(=O)Cc2ccc(NC(=O)N3CCCCc4ccccc43)cc2)cc1	LASV entry inh inconclusive (no result: HCV inh, MARV entry inh)
CCOc1ccc(S(=O)(=O)Nc2ccc(C(=O)N/N=C(\C)c3ccc(-n4ccnc4)cc3)cc2)cc1	LASV entry inh inconclusive, MARV entry inh 11.2µM
CN(C)S(=O)(=O)c1cccc(NC(=S)N/N=C/c2cc(Br)ccc2O)c1	HCMV inh -97.7, LASV entry inh inconclusive, FMDV antiviral inconclusive, MARV entry inh 10µM
Cc1ccc(S(=O)(=O)c2cnc(SCC(=O)Nc3ccc4c(c3)OCCO4)[nH]c2=O)cc1	none (no result: HCV inh, LASV entry inh)
O=C(c1ccc2c(c1)OCO2)N1CCOc2ccc(CN3CCC(Oc4cccnc4)CC3)cc2C1	none (no result: HCV inh, HCMV inh, LASV entry inh, MARV entry inh)
O=C(c1ccc2c(c1)N(Cc1ccc(Cl)cc1)C(=O)c1ccccc1S2(=O)=O)N1CCOCC1	none (no result: HCV inh)
N/C(=N\OC(=O)c1cccc(Br)c1)c1ccccc1	HCV inh 11.2µM, MARV entry inh inconclusive
Cc1[nH]c2ccccc2c1/C=N/NC(=O)c1cccc([N+](=O)[O-])c1	HCMV inh -61
CCc1ccc(N2CC(c3nc4ccccc4n3Cc3ccccc3C)CC2=O)cc1 (stereo not drawn)	MARV entry inh inconclusive (no result: HCV inh)
COc1ccc(CCNC(=O)C2(c3cccs3)CCOCC2)cc1OC	none (no result: HCV inh, MARV entry inh)
NS(=O)(=O)c1nn2cc(-c3ccccc3)nc2s1	none (no result: HCV inh, HCMV inh, LASV entry inh, MARV entry inh)
COc1ccccc1OCCn1cc(/C=N/NC(=O)c2ccncc2)c2ccccc21	LASV entry inh inconclusive, FMDV antiviral inconclusive
COc1ccc(C(CC(=O)N2CCCC(C)C2)c2c(OC)cc(OC)c3ccc(=O)oc23)cc1 (stereo not drawn)	HCV inh 11µM (no result: LASV entry inh, MARV entry inh)
COC(=O)CNC(c1ccccc1)c1cc(Cl)ccc1NC(=O)c1cccc(Cl)c1 (stereo not drawn)	MARV entry inh 10µM
Cn1c(=O)c2c(SCC(=O)NCc3ccco3)nc(-c3ccccc3F)nc2n(C)c1=O	none (no result: HCV inh, MARV entry inh)
